# Measurements: PubChem BioAssay (Tox21)
# Calls of active or inactive are those of the source. Entries that show only a call come without a potency. Calls come from the whole dose curve; as a rule, active = well fitted curve in the direction sought with a large enough effect in the repeat runs; inconclusive = weak or mixed curves; inactive = flat fitted curve, though single readings scatter.
# Experiment: qHTS assay to test for compound auto fluorescence at 590 nm (red) in HEK293 cell free culture (AID 720683)
# Details: cell-free medium autofluorescence, Ex540/Em590 red; series mostly up to 46 µM
# Excerpt: U.S. Tox21 Program National Center for Advancing Translational Sciences [NCATS] NIH Chemical Genomics Center [NCGC] U.S. Environmental Protection Agency [EPA] National Institutes of Environmental Health Sciences [NIEHS] National Toxicology Program [NTP] U.S. Food and Drug Administration [FDA] Tox21 Assay Overview: Compound auto fluorescence often interferes with screening of the compound library against various biological targets and signaling pathways. Some of these compounds may have fluorophoric properties. Such properties may interfere with the assay outputs resulting in false positives and/or negatives. To decrease such complications and ensure the compound activities are relevant in terms of biological response, the Tox21 10K compound library was screened for auto fluorescence. From the fluorophores used as reporter signals in our screening assays, the auto fluorescence equivalencies of compounds against three fluorophores have been evaluated: Triamterene, Fluorescein and Rose Bengal sodium for blue, green and red fluorescence, respectively. The fluorescence intensities were measured using Excitation/Emission wavelengths at 405/460nm, 485/535nm and 540/590nm for blue, green and red labels, respectively. This assay includes the red fluorescence data.
# Tox21 Assay Protocol Summary: 5 uL of culture medium (DMEM containing 10% FBS) per well was dispensed into black wall/clear bottom 1536-well plates using a Multidrop Combi Dispenser (ThermoFisher Scientific, Waltham, MA). After 23 nL compound or DMSO vehicle was transferred into assay plate by a pintool work station (Kalypsys, San Diego, CA), fluorescence intensities in the assay plates were measured by an Envision (PerkinElmer, Shelton, CT) plate reader using three labels for measuring blue, green and red fluorescence at […] 460, 535 and 590nm respectively.
row,Structure (SMILES),Potency
1,CCC(c1ccccc1)c1noc(CCN(CC)CC)n1 (stereo not given),inactive
2,CS(=O)(=O)OCCCNCCCOS(C)(=O)=O,inactive
3,NC(=O)OC[C@@H]1[C@H](NC(=O)/C(=N\OCC(=O)O)c2csc(N)n2)C(=O)N1S(=O)(=O)O,inactive
4,CC[C@]1(O)CC2CN(CCc3c([nH]c4ccccc34)[C@@](C(=O)OC)(c3cc4c(cc3OC)N(C)[C@H]3[C@@](O)(C(N)=O)[C@H](O)[C@]5(CC)C=CCN6CC[C@]43[C@@H]65)C2)C1 (stereo not given in full),inactive
5,CC1(C)[C@@H]2CC[C@@]1(C)[C@H](OC(=O)CSC#N)C2,inactive
6,C[N+](C)(CCCCCC[N+](C)(C)C1c2ccccc2-c2ccccc21)C1c2ccccc2-c2ccccc21,inactive
7,CCOC(=O)COc1ccc2c(C)c(CCN(CC)CC)c(=O)oc2c1,inactive
8,Cc1c(N)nc(C(CC(N)=O)NCC(N)C(N)=O)nc1C(=O)NC(C(=O)NC(C)C(O)C(C)C(=O)NC(C(=O)NCCc1nc(-c2nc(C(=O)NCCCN[C@@H](C)c3ccccc3)cs2)cs1)C(C)O)C(O[C@@H]1O[C@@H](CO)[C@@H](O)[C@H](O)[C@@H]1O[C@H]1O[C@H](CO)[C@@H](O)[C@H](OC(N)=O)[C@@H]1O)c1cnc[nH]1 (stereo not given in full),inactive
9,CCC(C)(C)OC(=O)N[C@@H](Cc1c[nH]c2ccccc12)C(=O)N[C@@H](CCSC)C(=O)N[C@@H](CC(=O)O)C(=O)N[C@@H](Cc1ccccc1)C(N)=O,inactive
10,CO[C@H]1[C@@H](O)[C@H](N)[C@@H](O[C@H]2O[C@H]([C@H](C)N)CC[C@H]2N)[C@H](O)[C@@H]1N(C)C(=O)CN,inactive
11,CN1CCC(OC(=O)C(Oc2ccc(Cl)cc2)Oc2ccc(Cl)cc2)CC1,inactive
12,Cc1ccc(/C(=C\CN2CCCC2)c2cccc(/C=C/C(=O)O)n2)cc1,inactive
13,O=C(Cn1c(=O)sc2ccc(Cl)cc21)N1CCN(CCO)CC1,inactive
14,CNC(=O)[C@H](Cc1c[nH]c2ccccc12)NC(=O)[C@@H](CC(=O)NO)CC(C)C,inactive
15,CCN(CC)CCOc1ccccc1OC,inactive
16,N[C@@H](C(=O)N[C@@H]1C(=O)N2C(C(=O)O)=C(CSc3cn[nH]n3)CS[C@H]12)c1ccc(O)cc1,inactive
17,CCCC(=O)Nc1ncnc2c1ncn2[C@@H]1O[C@@H]2COP(=O)(O)O[C@H]2[C@H]1OC(=O)CCC,inactive
18,CCOC(=O)C1=C[C@@H](OC(CC)CC)[C@H](NC(C)=O)[C@@H](N)C1,inactive
19,CCC(Oc1ccccc1)C(=O)N[C@@H]1C(=O)N2[C@@H]1SC(C)(C)[C@@H]2C(=O)O (stereo not given in full),inactive
20,CC(=O)[C@]1(O)Cc2c(O)c3c(c(O)c2[C@@H](O[C@H]2C[C@H](N)[C@H](O)[C@H](C)O2)C1)C(=O)c1c(O)cccc1C3=O,inactive

row,Structure (SMILES),Potency
1,CCOc1ccc(N=C(C)Nc2ccc(OCC)cc2)cc1,inactive
2,CCCC(CCC)C(N)=O,inactive
3,CC(O)[C@@H]1NC(=O)[C@H](Cc2ccccc2)NC(=O)[C@H](C(C)O)NC(=O)[C@H](CCCCN)NC(=O)[C@H](Cc2c[nH]c3ccccc23)NC(=O)[C@H](Cc2ccccc2)NC(=O)[C@H](Cc2ccccc2)NC(=O)[C@H](CC(N)=O)NC(=O)[C@H](CCCCN)NC(=O)[C@@H](NC(=O)CNC(=O)[C@H](C)N)CSSC[C@@H](C(=O)O)NC(=O)[C@H](CO)NC1=O (stereo not given in full),inactive
4,N#CC(c1ccc(Cl)cc1)c1c(Cl)cc(-n2ncc(=O)[nH]c2=O)cc1Cl (stereo not given),inactive
5,Cc1cccc(C)c1NC(=O)NC1=CCCN1C,inactive
6,CCC[C@@]1(CCc2ccccc2)CC(O)=C([C@H](CC)c2cccc(NS(=O)(=O)c3ccc(C(F)(F)F)cn3)c2)C(=O)O1,inactive
7,CN[C@@H]1[C@@H](O)[C@@H](O[C@@H]2[C@@H](O)[C@H](O[C@H]3O[C@H](CN)[C@@H](O)[C@H](O)[C@H]3O)[C@@H](N)C[C@H]2NC(=O)C(O)CN)OC[C@]1(C)O (stereo not given in full),inactive
8,COc1ccc(C(=O)Nc2ccccc2CCC2CCCCN2C)cc1 (stereo not given),inactive
9,CC1=C(/C=C/C(C)=C/C=C/C(C)=C/C=C/C=C(C)/C=C/C=C(C)/C=C/C2=C(C)C(=O)CCC2(C)C)C(C)(C)CCC1=O,inactive
10,NC(=O)Oc1ccc(Cc2ccccc2)cc1,inactive
11,CCC(Cc1c(I)cc(I)c(O)c1I)C(=O)O (stereo not given),inactive
12,C[C@H](/C=C/[C@H](C)C(C)(C)O)[C@H]1CC[C@H]2/C(=C/C=C3C[C@@H](O)C[C@H](O)C3)CCC[C@]12C,inactive
13,CCCCC/C=C\C/C=C\C/C=C\CCCCC(=O)O,inactive
14,C[C@]12CCC(=O)C=C1CC[C@@H]1[C@@H]2[C@@H](O)C[C@@]2(C)[C@H]1CC[C@]2(O)C(=O)COP(=O)(O)O,inactive
15,CN1CCN(CCC=C2c3ccccc3Sc3ccc(S(=O)(=O)N(C)C)cc32)CC1,inactive
16,O=C(O)C1=C(CSc2nnnn2CS(=O)(=O)O)CS[C@@H]2[C@H](NC(=O)[C@H](O)c3ccccc3)C(=O)N12,inactive
17,O=C(O)c1cc2ccccc2c(Cc2c(O)c(C(=O)O)cc3ccccc23)c1O,inactive
18,COc1ccc2cc([C@H](C)CO)ccc2c1,inactive
19,O=C(OC1C[C@@H]2CC3C[C@H](C1)N2CC3=O)c1c[nH]c2ccccc12 (stereo not given in full),inactive
20,CC1CCCC1,inactive
